For 65 compounds, fold change results are on record in PubChem BioAssay AID1259312 (Keith Lab, Institute of Cancer Science, University of …, 2017).

Each structure is given as a SMILES string. About 200 (4.4%) of roughly 4,500 compounds were called active. Shown is part of a subset that was picked to be rich in actives. Values without a mark were called inactive.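 Rule for the calls: active = cell survival measured by absorbance rises more than 2.5-fold over infected cells without compound; inactive = the rest.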

A short description of this test: survival after telomere uncapping, modulators, primary screen, cell-based (AID 1259312).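 Note: virus expresses mutant telomerase RNA that uncaps telomeres and kills cells; compound added 2 days after infection so exposure lasts 3 days.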 The following applies: HCT116 + Ad-hTR-mut, MTT, 5 d; at 10 µM, active compounds read high.
Regarding `O=C1c2ccccc2NC2(C(=O)Nc3ccccc32)N1c1ccc2c(c1)oc1ccccc12` (stereo not given), the fold change is 1.13.

With `O=C(c1n[nH]c(=O)c2ccccc12)N1CCN(c2ccccn2)CC1`, the fold change was -1.05.

On to `O=c1c2ccc(Cl)c3c(Cl)ccc(c32)c2nc3ccccc3n12`, for which the fold change was -2.06. With `N#CC1=C(N)Oc2ccc(N)cc2C12C(=O)Nc1ccccc12` (stereo not given), the fold change was 2.67 (active). In the case of `S=c1nc(-c2ccccc2Cl)[nH][nH]1`, the fold change is -1.2.

Regarding `Cn1c2c(c(=O)[nH]c1=O)C(c1ccccc1)C1=C(N2)c2ccccc2C1=O` (stereo not given), the fold change is -6.31. The value for `CC(C)c1ccc(C2[C@H]3CN(C)CC=C3C(C#N)=C(N)C2(C#N)C#N)cc1` (stereo not given in full) was 2.14; that for `COc1ccc(NS(=O)(=O)c2ccc(N=Cc3cc(Br)cc(Br)c3O)cc2)nn1` was “inactive”; that for `CCn1c(-c2ccccc2)nn(CN2CCOCC2)c1=S` was 1.15. In the case of `O=C(O)C1=C/C(=C(/c2ccccc2)c2cc(C(=O)O)c(O)c3ccccc23)c2ccccc2C1=O`, the fold change was 1.42.

For `CN=C1S/C(=C/c2cn(Cc3ccc(F)cc3)c3ccccc23)C(=O)N1C`, the fold change was -1.32. The value for `CCN(CC)CCCN1c2ccccc2Sc2ccc(C(F)(F)F)cc21` was 5.26 (active).

`O=[N+]([O-])c1cc(Br)cc(C=Nc2cc(Cl)cc(Cl)c2)c1O`: the fold change result is “inactive”. The value for `CCCN(CCC)C(=O)C(=O)N(CCC)CCC` was -1.09. The value for `Cc1nc2sc3c(c2c(=O)n1N)CCC3` was -1.06; that for `CC(Sc1ccccn1)c1nc(N)nc(N2CCCc3ccccc32)n1` (stereo not given) was -4.94. The value for `O=C(CN1CCOCC1)Nc1nccs1` was 3.2 (active); that for `CC(C)(C)c1cc(C(C)(C)C)c(O)c(C(C)(C)C)c1` was -1.04.

As to `c1ccc(OCC2CCNCC2)nc1`, the fold change is 2.98 (active).

As to `Cc1ccc2c(c1)-c1c(ssc1=S)C(C)(C)N2`, the fold change is 2.39. The value for `O=C(O)/C=C/C(=O)NC1CCCCC1` was 3.98 (active); that for `O=S(=O)(c1ccc(Br)cc1)N1CCCCCC1` was 1.7; that for `COc1ccc(C2C=COc3n[nH]c(-c4ccccc4)c32)cc1OC` (stereo not given) was 2.04. Then `CCOC(=O)c1c(NC(=O)C(F)(F)F)sc2c1CCN(C(=O)OCC)C2`, with 1.21. `COC(=O)NNC(=O)CCCOc1ccc(Cl)cc1Cl`: the fold change is 1.34.

As to `S=C(NNC(=S)Nc1ccccc1)Nc1ccccc1`, the fold change is 4.1 (active).

Consider `Cc1ccc(-c2n[nH]c(=S)n2C)cc1Cl`, for which the fold change was -1.92. Then `O=C1CCCN1c1ccc(S(=O)(=O)Cl)cc1`, with 1.34; and `CC(C)(C)c1ccc(C(N2CCCCC2)P(=O)(c2ccccc2)N2CCCCC2)cc1` (stereo not given), with -1.12; and `O=S1(=O)N=C(N2CCCc3ccccc32)c2ccccc21`, with 1.46. With `N#CCS/C(SCC(=O)c1ccc(Br)cc1)=C(/C#N)C(=O)c1ccc(Br)cc1`, the fold change is 1.41. Then `Cn1nccc1C(=O)Nc1nc2ccccc2s1`, with -1.5. Then `C#CCN1C(=O)S/C(=C\c2ccc(N3CCCC3)cc2)C1=O`, with -1.24. The value for `Cn1c(=O)oc2ccc(S(=O)(=O)Nc3ccc4c(c3)CCN4S(C)(=O)=O)cc21` was -1.03; that for `O=C1CC(c2cc3c(cc2Br)OCO3)c2ccc3ccccc3c2N1` (stereo not given) was 1.01. Turning to `CN(Cc1cccs1)C(=S)SCCO`, the fold change is 1.27. For the compound `Nc1nc(C=C(Cl)Cl)cs1`, the fold change is 1.63. For `CSc1nc2ccccc2n1Cc1ccccc1Cl`, the fold change was 1.29. Then `O=C1CCCN1c1ccc(S(=O)(=O)Nc2ccc3oc4c(c3c2)CCCC4)cc1`, with 1.03; and `NC(CC(=O)O)C(=O)O` (stereo not given), with 1.14; and `CC(C)N1CC=C2C(C#N)=C(N)C(C#N)(C#N)C(c3ccc(F)cc3)[C@H]2C1` (stereo not given in full), with 3.68 (active).

Consider `CC1(C)[C@H]2CCC1(CS(=O)(=O)N(C1CCCCC1)C1CCCCC1)C(O)C2` (stereo not given in full), for which the fold change is -1.17. As to `O=[N+]([O-])c1cc(Cl)ccc1N1CCN(c2ccc(Cl)cc2[N+](=O)[O-])CC1`, the fold change is 2.59 (active). The value for `COC(=O)/C(C#N)=C/c1cc(C)sc1C` was 1.01.

For `S=C(c1ccc(-c2ccc(Br)cc2)o1)N1CCOCC1`, the fold change is 1.09. Take `OC[C@H]1O[C@@H](O[C@@H]2[C@@H](CO)O[C@](O)(CO)[C@H]2O)[C@H](O)[C@@H](O)[C@H]1O`: the fold change was 1.55.

For the compound `CCOc1ccc2c(c1)-c1c(sn(-c3ccc(OC)cc3)c1=S)C(C)(C)N2`, the fold change is -1.06. The value for `C1=NC(Cc2cccc3ccccc23)NC1` (stereo not given) was 4.23 (active); that for `N#Cc1sc2nc(-c3cccs3)ccc2c1N` was 5 (active); that for `Cn1c(=O)c2c(nc(NCCOc3ccc(Cl)cc3)n2C)n(C)c1=O` was 1.16. On to `CC(=O)OCC1OC(n2ccc(=O)[nH]c2=O)C(OC(C)=O)C1OC(C)=O` (stereo not given), for which the fold change is -1.3. The value for `CCOC(=O)/C(C#N)=C(\C#N)C(=O)OCC` was 1.04; that for `O=C(Nc1nc2c(s1)CCCC2)C1CC(=O)N(c2ccc(F)cc2)C1` (stereo not given) was -2.42; that for `O=[N+]([O-])c1ccc(N2CCOCC2)cc1` was 1.1. `S=c1[nH]nc(Cc2n[nH]c(=S)n2Cc2ccccc2)n1Cc1ccccc1`: the fold change is 4.65 (active). In the case of `CCCc1cc(=O)oc2cc(O)cc(O)c12`, the fold change was 1.04. The value for `CC(=O)c1c(C)nc(-c2cccs2)n1O` was -1.92; that for `Cc1cccn2c(=O)c(C=O)c(Nc3cccc(Cl)c3)nc12` was -1.44. The value for `O=C1c2ccc([N+](=O)[O-])cc2C(=O)N1CNc1ccc2c(c1)oc1ccccc12` was 2.96 (active); that for `O=C(NC1CCCCCC1)C1CC1` was -2.47. The value for `OC1CCC2Cc3ccccc3N=C12` (stereo not given) was -1.24; that for `O=C1c2cccc(Cl)c2C(=O)c2cccc(Cl)c21` was -1.08.

Take `COC(=O)Nc1ncc(CN2CCOCC2)s1`: the fold change is -2.39. Then `COc1cccc(OC)c1-c1noc(CSc2nc3ccccc3o2)n1`, with -1.15. Consider `NC(=O)c1c(NC(=O)CN2CCOCC2)sc2c1CCCC2`, for which the fold change was -1.32.
